Bioassay records deposited in PubChem by National Center for Advancing Translational Sciences (NCATS).
ALDH1A1 block = blocks purified human ALDH1A1 activity. Purified ALDH1A1, NADH fluorescence, propionaldehyde substrate. Potency, µM (highest dose often 75.3 µM), for inactives: at the highest dose activity, negative = inhibition, most hits filed as inhibitors. hit rate 7.3% among 220,000. P00352;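 note: potency is the fitted concentration of half-maximal effect; plate controls were no enzyme wells and a reference inhibitor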
PNC inhibitor = perinucleolar compartment assembly inhibition | activity change (PNC), negative = inhibition, % at 10 µM | PC3M PTB-GFP, PNC prevalence imaging, 16 h; stronger effect = lower value | hit rate 3.1% among 140,000;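 active = readout at or below -70, meaning at least 70% loss of cells showing the perinucleolar compartment, a nuclear body marking cancer cells; inconclusive = readout between -30 and a set limit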;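 note: plate controls were DMSO wells for no effect and camptothecin positive control wells for full effect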
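PC3M cells stably expressing PTB-GFP, 750–1000 cells/well, treated 16 h at 37 °C with compound (23 nl of library stock), in duplicate. After paraformaldehyde fixation and Hoechst stain, imaged at 20x; PNC prevalence scored by image analysis.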
HPGD inh = inhibitors of human 15-hydroxyprostaglandin dehydrogenase (HPGD); purified HPGD, NADH fluorescence kinetic, PGE2 substrate; Potency, µM, without a hit: top-dose activity change, negative = inhibition, hits mostly inhibitors; hit rate 4.3% among 150,000; note: potency is the fitted concentration of half-maximal effect
Target sequence (P15428 whole entry, looked up): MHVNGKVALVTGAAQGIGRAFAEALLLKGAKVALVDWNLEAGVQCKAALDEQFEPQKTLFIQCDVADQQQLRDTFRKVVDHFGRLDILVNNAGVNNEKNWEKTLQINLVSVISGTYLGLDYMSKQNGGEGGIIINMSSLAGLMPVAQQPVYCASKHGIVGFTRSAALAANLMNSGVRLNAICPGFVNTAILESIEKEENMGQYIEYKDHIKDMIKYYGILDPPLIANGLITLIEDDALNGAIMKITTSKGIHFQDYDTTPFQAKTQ
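NADH formation kinetics: reaction with 30 uM PGE2 and 1 mM NAD+ (final), 20 nM enzyme, Tris-HCl pH 8 with Tween 20, after 15 min compound preincubation at room temperature. Fluorescence change, last versus first of five reads.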
* marks the source's active call; other numbers are inactive results; ? = inconclusive; nt = no result shown; ! = repeats disagree; [ ] = another dose, or the depositor's remark. Rows were chosen to be rich in hits. Some 11% of all compounds tested hit in one or more screens of this group. Unless noted, calls come from the whole dose curve; as a rule, active = well fitted inhibition curve with a large enough effect (not every such curve was filed as active); inconclusive = small, poorly fitted or top-dose-only effect, or another doubt; inactive = no such curve, though single readings can be large or run the other way. Unless noted, % is set by controls: 0 for no effect and ±100 for the full control effect.

SMILES | ALDH1A1 block | PNC inhibitor | HPGD inh
CC(=O)OC1CC[C@@]2(C)C3=CC(=O)[C@]4(C)C(CC5OC6(OCC(C)CC6Br)C(C)C54)C3CC[C@H]2C1 (stereo partly specified) | 3% | nt | -6%
COc1ccc2cc(C(N)=O)/c(=N/NC(=O)c3ccco3)oc2c1 | -7% | ? | -23%
COc1ccccc1CNc1ncncc1-c1ccc(C(=O)N(C)C)cc1 | -9% | nt | nt
Cc1ccc(C(=O)N[C@H](C(=O)Nc2cc(Cl)cc(Cl)c2)C(C)C)cc1 | 5% | 29 | -1%
O=C(O)/C=C\C(=O)Nc1ccc(F)c(F)c1F | 22µM* | nt | nt
CCOc1cccc(CNc2ccc(O)cc2)c1OCc1ccc(Cl)cc1Cl | 22µM* | 9 | -7%
N#C/C(=C\c1cn(Cc2ccccc2C#N)c2ccccc12)C(=O)NCc1cccs1 | 7.9µM* | 69 | ?
CCCCC1=CC2=C(OC(C)=O)C(=O)C(C)(OC(=O)CC)C(=O)C2=CO1 (stereo unspecified) | -3% | nt | -6%
S=c1[nH]cc(-c2ccccc2)n1-c1ccccc1 | 3.2µM* | 1 | 25µM*
CC(NC(=O)Nc1ccc(Br)cc1)C(C)(C)C (stereo unspecified) | -8% | nt | nt
Cc1ccc(C)c(NC(=O)CCC(=O)NNC(=S)Nc2ccccc2)c1 | 5% | nt | nt
CC(C)NC(=O)NC(=O)COC(=O)c1ccccc1O | 7% | nt | nt
CCCC1CC(C)(C(=O)CSc2n[nH]c(-c3ccccc3)n2)OC1=O (stereo unspecified) | 10µM* | -8 | -30%
COc1cccc(NC(=O)C(OC(=O)c2ccc([N+](=O)[O-])o2)c2ccccc2)c1 (stereo unspecified) | 22µM* | 6 | -17%
O=C(c1ccccc1)N1CCN(c2ccc([N+](=O)[O-])c(NCC3CCCO3)c2)CC1 (stereo unspecified) | 13µM* | nt | nt
Cc1cccc(C(=O)Nc2sc(C)c(-c3ccccc3)c2C#N)c1 | ? | 36 | ?
CCCCC(=O)Oc1ccccc1C(=O)O | 0% | nt | -18%
CCCCc1nc2c(c3c1C[C@H](C)OC3)CN(C(=O)NCCc1c[nH]c3ccccc13)CC2 | 14%[13.5 µM] | nt | 0%
CCOC(=O)C(C(=O)OCC)C(CC(=O)C1CC1)c1ccccc1 (stereo unspecified) | -3% | -22 | -9%
NS(=O)(=O)c1ccc(NC(=S)NCc2ccccc2Cl)cc1 | 25µM* | -21 | -18%
O=C(CCCN1C(=O)c2ccccc2C1=O)NCCN1C(=O)S/C(=C\c2cccs2)C1=O | -12% | 52 | -18%
CCOC(=O)c1c(-c2ccccc2)csc1NC(=O)CSc1nnnn1C | -13% | -20 | 32µM*
O=C(CC12CC3CC(CC(C3)C1)C2)Nc1cccc2ncccc12 | -4% | ? | -1%
COc1cccc(C(=O)Oc2ccccc2/C=C\C(=O)c2cc3ccccc3o2)c1 | -10% | 25 | -30%
Oc1ccc(CNCC2COc3ccccc3O2)cc1 (stereo unspecified) | ? | 41 | -5%
SMILES | ALDH1A1 block | PNC inhibitor | HPGD inh
Cc1ccc(S(=O)(=O)n2nc(C)cc2C)cc1 | 9% | 35 | -5%
N#Cc1c(NC(=O)/C=C/c2ccco2)sc2c1CCCC2 | 32µM* | -112* | ?
O=C(CSc1ncnc2nc[nH]c12)Nc1ccccc1C(F)(F)F | 0% | ? | 8.9µM*
Cc1ccc2c(c1)C(=O)C1(O)CCN(c3ccccc3)C1=N2 (stereo unspecified) | -5% | nt | -5%
CC(=O)c1ccc(NC(=O)CSc2nnc(NC(=O)CN3CCOCC3)s2)cc1 | 0% | 3 | -3%
Cc1nnc(N/N=C/c2c(Cl)cccc2Cl)n1N | -5% | nt | nt
COc1cc(C(=O)O)ccc1OCC(=O)N1CCOCC1 | 0% | -18 | 0%
CCn1c(=O)c(C(=O)NNS(=O)(=O)c2ccc(Br)cc2)c(O)c2ccccc21 | -1% | nt | nt
O=C1C2C3C=CC(C3)C2C(=O)N1c1ccccc1 (stereo unspecified) | -1% | -15 | -14%
COc1ccc([N+](=O)[O-])cc1NC(=O)c1ccccc1N(C)S(C)(=O)=O | -17% | nt | nt
CCOC(=O)CNC1CC(=O)N(c2cccc(Cl)c2)C1=O (stereo unspecified) | 18µM* | 1 | 0%
CCOc1ccccc1N(CC(=O)N1CCOCC1)S(=O)(=O)c1ccc(SC)cc1 | 8.9µM* | -8 | 2%
Oc1ccc(N=Nc2ccc3c(c2)OCCO3)c2ncccc12 | 9% | nt | nt
CS(=O)(=O)c1ccc2nc(NC(=O)CN3C(=O)C4CC=CCC4C3=O)sc2c1 (stereo unspecified) | 13µM* | nt | nt
CC1(C)CC(=O)C=C(NCc2ccccc2)C1 | 11% | ? | -13%
CCOC(=O)c1c(C)n(C)c2ccc(O)c(CN3CCC(C)CC3)c12 | -8% | 35 | 2%
Cc1ccc(-c2nn(-c3ccccc3)cc2/C=C(\C#N)C(=O)NCc2ccccc2)cc1 | 157% | -23 | ?
COc1ccc(S(=O)(=O)NCc2csc(C)n2)cc1 | 7% | -26 | -10%
Nc1ccc(SC(F)(F)F)cc1 | 20µM* | nt | nt
CCSc1nc2c(c(=O)[nH]1)C(C(C)C)C(C#N)=C(N)O2 (stereo unspecified) | -11% | 46 | -7%
N#Cc1ccccc1NC(=S)Nc1ccc(F)cc1 | -1% | nt | nt
O=C(O)/C=C/C(=O)NNC(=O)c1ccc(Br)cc1 | ? | -16 | 0%
CN(C)C(=O)c1ccc(-c2cncnc2NCc2ccccc2)cc1 | -14% | nt | nt
CCN(CC)C(=O)CSc1ncnc2sc(C)c(C)c12 | -6% | nt | nt
CCN1CCN(CCCNc2ncnc3nc[nH]c23)CC1 | 18% | ? | -4%
SMILES | ALDH1A1 block | PNC inhibitor | HPGD inh
CCOc1cccc(CNc2ccc(O)cc2)c1OCc1ccccc1Cl | ? | -5 | -24%
CCOC(=O)N1CCC(NC(=O)c2ccc3c(Cl)c4c(nc3c2)CCCC4)CC1 | ? | 54 | -13%
CCC(=O)N(CCC(c1ccc(C)cc1)c1ccco1)Cc1ccco1 (stereo unspecified) | 22µM* | nt | nt
Cc1ccc(C)c(NC(=O)COc2cccc3c2CCN(Cc2ccccc2)C3=O)c1 | -9% | -7 | -6%
Cc1nn(-c2ccccn2)c2c1C(c1ccccc1Cl)C1=C(N2)c2ccccc2C1=O (stereo unspecified) | ? | ? | -20%
CC(=O)c1cccc2c(O)c(C3=Nc4ccccc4C3=O)[nH]c12 | ? | -22 | 14µM*
C=CCS/C(N)=N\N=C\c1cc(Br)cc([N+](=O)[O-])c1O | 7.1µM* | nt | nt
COc1cc(-c2nc3c(c(C)nn3-c3ccccc3)c3cc(OC)c(OC)cc23)ccc1O | ? | -109* | ?
Cc1occc1C(=O)N1CCN(C(=O)C2CCCO2)CC1 (stereo unspecified) | 2% | -8 | -8%
COc1ccc2c(C)c(C(=O)NCC(C)O)oc2c1OC (stereo unspecified) | ? | 31 | ?
CC(=O)Nc1ccc(OCC(O)Cn2c3ccccc3c3ccccc32)c(C)c1 (stereo unspecified) | 3% | 38 | 25µM*
COc1ccc(NC(=O)CCS(=O)(=O)c2cccc3nonc23)c(OC)c1 | ? | ? | -1%
Nc1ncc2c(n1)CC(c1ccco1)CC2=O (stereo unspecified) | ? | 40 | 0%
